SMILES strings stand for the structures. Results filed as inconclusive are left out. Values without a mark were called inactive. Active and inactive are the calls of the source. The call rests on the fitted dose curve; in most records, active means well fitted curve in the direction sought with a large enough effect; inconclusive means small, poorly fitted or top-dose-only effect, or another doubt; inactive means no such curve, though single readings can be large or run the other way.
Potency means the concentration at half of the fitted maximal effect.

This experiment deals with NanoLuc luciferase (engineered Oplophorus gracilirostris luciferase). Put plainly: Confirmatory Nanoluciferase (NLuc) qHTS assay for identification of artifact compounds. On activity change, negative = inhibition: % of control where 0% means no effect. The note with it: secreted NLuc in S16 cell medium, luminescence, 5 min; series mostly up to 39 µM; activity change, negative = inhibition: at the top concentration. Put shortly: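 Conditioned medium from NLuc-expressing S16 cells (diluted 1:55) as enzyme source; compounds 15 min at room temperature, then Nano-Glo substrate for 5 min. Luminescence normalized to no-enzyme and DMSO controls, fitted to 4-parameter Hill equation.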
A general note: Quantitative high-throughput screening tests each substance at several concentrations.
As to `CC(=O)Nc1ccc(Nc2nc3ccc(C)cc3n3nnnc23)cc1`, the “activity change, negative = inhibition” value is 1.1%. As for `OCC(O)C(O)C(OC1OC(CO)C(O)C(O)C1O)C(O)CO` (stereo unspecified), the “activity change, negative = inhibition” value was 4.48%.

On to `O=C(Nc1noc2ccccc12)c1c(F)cccc1F`, for which the “activity change, negative = inhibition” value is -3.71%.

With `CCCC[C@H]1C2=C3[C@@H](CC(C(=O)OC)=C[C@@H](C(=O)OC)[C@H]3C(C)(C)C2=O)n2c(=O)n(-c3ccccc3)c(=O)n21`, the “activity change, negative = inhibition” value is -3.75%. On the same count and under the same terms, next, `Cn1cc(S(=O)(=O)N2CCCC2)cc1C(=O)Nc1ccc(C(F)(F)F)cc1`: -8.69%; `Cc1ccc(CNc2ncnc3onc(-c4ccc(F)cc4)c23)cc1`: -15.1%.

Regarding `Cc1ccc(NC(=O)c2nc(-c3ccncc3)no2)c(Cl)c1`, the “activity change, negative = inhibition” value is 4.6%. The same measure, in the same setting: next, `CCN(CCCNC(=O)CSc1cc(=O)n(C)c2ccccc12)c1ccccc1`: -11.1%; `COc1cccc(C(=O)Nc2ccccc2-c2nnc(-c3ccc(C(C)(C)C)cc3)o2)c1`: -10.1%. On the same count and under the same terms, the same measure for `C[C@H](CCC(=O)O)[C@H]1CCC2C3CC[C@@H]4C[C@H](O)CC[C@]4(C)C3CC[C@@]21C` (stereo partly specified): -6.93%; for `CCOC(=O)c1ccc(N2C(=O)c3n[nH]c(-c4ccco4)c3C2c2ccc(F)cc2)cc1` (stereo unspecified): -17.7%; for `CCOC(=O)c1c(S(=O)(=O)NCC(=O)Nc2ccc(F)cc2C)c(C)n(C)c1C`: -2.68%. Still for that read-out and setting: the same measure for `COc1ccccc1/C=C/c1nc(C#N)c(NCCc2ccccc2)o1`: -17.7%.

Regarding `COc1ccc(C2Nc3ccccc3C(=O)N2Cc2ccccc2)cc1Oc1ccc(NC(C)=O)cc1` (stereo unspecified), the “activity change, negative = inhibition” value was -10.2%. On the same count and under the same terms, the same measure for `CCCS(=O)(=O)N1CC(=O)N(c2cc(C)cc(C)c2)C(C)(C(=O)NC2CCCCCC2)C1` (stereo unspecified): -15.1%. On the same count and under the same terms, next, `Cc1cccn2c(=O)c3cc(C(=O)NCc4ccccc4)c(=N)n(CCOCCO)c3nc12`: -20%; `COc1ccc(-c2nc3cccc(C)n3c2Nc2ccc(C)cc2)cc1`: -4.83%. On the same count and under the same terms, next, `Cc1c(Cl)cccc1NC(=O)N1CCOc2ccccc21`: -2.38%; `CC1(C)OC2CC(=O)OCC23C1CC(=O)C1(C)C3CC[C@@]2(C)[C@H](c3ccoc3)OC(=O)C3OC312` (stereo partly specified): 0.365%. Take `O=C(OCC#CCSc1nnc(-c2ccc3ccccc3c2)o1)c1ccsc1`: the “activity change, negative = inhibition” value was -10.1%. The same measure, in the same setting: next, `COc1ccccc1-c1nc2cc(NC(=O)c3ccccc3Cl)ccc2o1`: -4.05%. With `O=C(CCS(=O)(=O)c1nc(-c2ccc3c(c2)OCO3)cc(C(F)(F)F)n1)Nc1ccccc1C(F)(F)F`, the Potency is 12.2 µM (active). Regarding `COc1ccc(-c2c3c(=O)n(C)c(=O)n(C)c3c3n2-c2ccccc2NC3c2ccccc2OC)cc1` (stereo unspecified), the “activity change, negative = inhibition” value was -3.51%. Still for that read-out and setting: next, `Cc1ccc(NC(=O)Nc2nnc(SCC(=O)N3CCCCC3)s2)cc1`: -6.83%.

As to `O=C(Nc1nnc(-c2ccco2)o1)c1ccc(Cl)c(Cl)c1`, the “activity change, negative = inhibition” value is 9.94%. Still for that read-out and setting: the same measure for `CC(Sc1oc(-c2cccs2)nc1S(=O)(=O)c1ccccc1)c1ccccc1` (stereo unspecified): -16.5%; for `CCCNC(=O)N1CCCN(S(=O)(=O)c2ccc3c(ccn3CC)c2)CC1`: -1.42%; for `COc1ccc(-c2noc(N3CCC(C(=O)N4CCN(c5cccc(C)c5C)CC4)CC3)n2)cc1`: -5.97%. On the same count and under the same terms, next, `O=C(Nc1ccc2oc(-c3cccnc3)nc2c1)c1cc2ccccc2o1`: -7.65% [at 78.4 µM]; `CSc1ccc2nc(Nc3nnc(-c4cccs4)o3)sc2c1`: -6.97%.

Take `COc1cccc2cc(C(=O)Nc3ccc(F)c(F)c3)c(=O)oc12`: the “activity change, negative = inhibition” value is -6.18%.

The values are drawn from PubChem BioAssay AID1845224 (National Center for Advancing Translational Sciences (NCATS), 2023).
